Key:
Assay in all cases: DAPPL (digital affinity profiling via proximity ligation, sequencing); 10 mM Tris-HCl pH 7.5, 50 mM NaCl, 1 mM DTT, 4% glycerol, room temperature, 30 min; GST-TFs on glutathione beads, 16-mer random dsDNA library, 0.1% formaldehyde crosslink after washing; high values mean tight binding
FLI1 = molecular target: T1, FLI1 (Homo sapiens, UniProt Q01543 1-452); settings: protein: recombinant; tags: N-terminal GST; dsDNA, one strand shown
T1 sequence: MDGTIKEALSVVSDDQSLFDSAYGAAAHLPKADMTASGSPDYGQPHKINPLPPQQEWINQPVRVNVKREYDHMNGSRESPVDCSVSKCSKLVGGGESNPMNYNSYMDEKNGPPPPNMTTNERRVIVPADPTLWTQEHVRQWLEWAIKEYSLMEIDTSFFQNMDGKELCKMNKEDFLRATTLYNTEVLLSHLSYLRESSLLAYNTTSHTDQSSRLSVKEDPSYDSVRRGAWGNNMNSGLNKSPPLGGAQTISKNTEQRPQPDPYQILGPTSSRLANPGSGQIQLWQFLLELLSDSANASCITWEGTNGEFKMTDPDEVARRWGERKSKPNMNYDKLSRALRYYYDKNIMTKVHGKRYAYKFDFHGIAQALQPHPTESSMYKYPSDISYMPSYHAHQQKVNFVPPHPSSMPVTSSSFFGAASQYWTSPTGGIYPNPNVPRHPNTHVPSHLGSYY
Outline: (§1)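 Binding signal is defined as a hexamer's read frequency for one factor over its frequency for the tag-only sample. To obtain reads, GST-fused human transcription factors were expressed in yeast, captured on glutathione beads, barcoded with DNA and pooled with that sample. Pools met 200 nmole of a 16-mer random double-stranded DNA library in Tris/NaCl/DTT/glycerol buffer for 30 min at room temperature before washing, 0.1% formaldehyde crosslinking, proximity ligation (BsaI/T4 ligase, 1 h, 37 °C), PCR and Illumina NextSeq500 sequencing.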

ELK1 = molecular target: T2, ELK1 (Homo sapiens, UniProt P19419 1-428); settings: protein: recombinant; tags: N-terminal GST; dsDNA, one strand shown
T2 sequence: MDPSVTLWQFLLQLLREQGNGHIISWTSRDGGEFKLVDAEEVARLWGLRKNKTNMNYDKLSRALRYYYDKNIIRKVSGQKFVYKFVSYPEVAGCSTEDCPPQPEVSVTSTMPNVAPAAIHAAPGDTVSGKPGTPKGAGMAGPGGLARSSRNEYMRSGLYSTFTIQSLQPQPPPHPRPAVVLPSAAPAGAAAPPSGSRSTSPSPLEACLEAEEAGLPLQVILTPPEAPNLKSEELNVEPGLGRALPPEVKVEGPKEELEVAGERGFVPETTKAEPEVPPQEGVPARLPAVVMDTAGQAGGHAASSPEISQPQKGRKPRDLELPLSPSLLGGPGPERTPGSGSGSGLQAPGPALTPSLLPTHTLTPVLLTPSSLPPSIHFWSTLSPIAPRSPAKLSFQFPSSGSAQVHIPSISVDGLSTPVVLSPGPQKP
Outline: as §1

GABPA = molecular target: T3, GABPA (Homo sapiens, UniProt Q06546 1-454); settings: protein: recombinant; tags: N-terminal GST; dsDNA, one strand shown
T3 sequence: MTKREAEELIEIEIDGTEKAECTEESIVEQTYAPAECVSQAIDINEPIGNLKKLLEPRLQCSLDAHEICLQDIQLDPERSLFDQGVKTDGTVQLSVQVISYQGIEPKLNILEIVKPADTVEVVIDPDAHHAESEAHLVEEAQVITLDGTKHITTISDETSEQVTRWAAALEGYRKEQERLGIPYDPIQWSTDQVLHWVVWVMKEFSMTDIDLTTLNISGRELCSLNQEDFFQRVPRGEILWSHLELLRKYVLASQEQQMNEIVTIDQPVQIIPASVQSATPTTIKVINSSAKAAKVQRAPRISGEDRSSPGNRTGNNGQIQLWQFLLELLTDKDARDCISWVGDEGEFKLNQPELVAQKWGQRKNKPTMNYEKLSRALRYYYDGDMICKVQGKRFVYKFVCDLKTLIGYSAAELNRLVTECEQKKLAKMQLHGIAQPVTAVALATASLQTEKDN
Outline: as §1

ERG = molecular target: T4, ERG (Homo sapiens, UniProt P11308 1-479); settings: protein: recombinant; tags: N-terminal GST; dsDNA, one strand shown
T4 sequence: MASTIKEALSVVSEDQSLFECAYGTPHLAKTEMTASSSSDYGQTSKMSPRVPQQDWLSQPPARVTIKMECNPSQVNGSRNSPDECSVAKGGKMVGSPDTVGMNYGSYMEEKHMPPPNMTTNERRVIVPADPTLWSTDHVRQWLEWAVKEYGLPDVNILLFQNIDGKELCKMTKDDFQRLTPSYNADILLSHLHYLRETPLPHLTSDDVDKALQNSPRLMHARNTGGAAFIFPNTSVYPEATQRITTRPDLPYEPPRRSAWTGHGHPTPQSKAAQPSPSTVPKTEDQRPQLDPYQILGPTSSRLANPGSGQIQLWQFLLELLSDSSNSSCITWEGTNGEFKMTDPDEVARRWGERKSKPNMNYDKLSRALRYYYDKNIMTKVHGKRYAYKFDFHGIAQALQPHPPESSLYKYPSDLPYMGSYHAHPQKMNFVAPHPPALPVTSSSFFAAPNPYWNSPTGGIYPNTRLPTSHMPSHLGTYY
Outline: as §1

ELF1 = ELF1 (Homo sapiens, UniProt P32519 1-619); settings: protein: recombinant; tags: N-terminal GST; dsDNA, one strand shown
Outline: as §1

EHF = molecular target: T5, EHF (Homo sapiens, UniProt Q9NZC4 1-300); settings: protein: recombinant; tags: N-terminal GST; dsDNA, one strand shown
T5 sequence: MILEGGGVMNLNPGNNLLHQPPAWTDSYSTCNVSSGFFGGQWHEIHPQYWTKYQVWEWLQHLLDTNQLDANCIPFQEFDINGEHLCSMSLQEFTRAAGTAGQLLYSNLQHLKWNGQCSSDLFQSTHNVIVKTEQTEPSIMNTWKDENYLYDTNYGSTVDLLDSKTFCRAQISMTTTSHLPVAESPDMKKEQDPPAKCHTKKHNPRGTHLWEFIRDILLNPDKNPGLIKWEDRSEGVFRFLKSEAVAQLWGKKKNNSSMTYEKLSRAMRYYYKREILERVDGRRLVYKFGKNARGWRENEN
Outline: as §1

SPI1 = SPI1 (Homo sapiens, UniProt P17947 1-270); settings: protein: recombinant; tags: N-terminal GST; dsDNA, one strand shown
Outline: as §1

SPIB = SPIB (Homo sapiens, UniProt Q01892 1-262); settings: protein: recombinant; tags: N-terminal GST; dsDNA, one strand shown
Outline: as §1

ELK3 = molecular target: T6, ELK3 (Homo sapiens, UniProt P41970 1-407); settings: protein: recombinant; tags: N-terminal GST; dsDNA, one strand shown
T6 sequence: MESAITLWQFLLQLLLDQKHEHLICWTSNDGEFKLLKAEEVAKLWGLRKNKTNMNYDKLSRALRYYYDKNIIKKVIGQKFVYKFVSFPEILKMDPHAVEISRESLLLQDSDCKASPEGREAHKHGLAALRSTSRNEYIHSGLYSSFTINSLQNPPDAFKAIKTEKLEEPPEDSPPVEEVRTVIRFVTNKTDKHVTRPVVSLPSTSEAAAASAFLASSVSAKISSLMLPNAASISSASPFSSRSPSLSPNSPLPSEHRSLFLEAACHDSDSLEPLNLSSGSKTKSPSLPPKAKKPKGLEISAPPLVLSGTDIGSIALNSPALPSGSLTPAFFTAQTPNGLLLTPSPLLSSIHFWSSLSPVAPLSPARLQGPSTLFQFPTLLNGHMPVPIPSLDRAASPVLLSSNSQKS
Outline: as §1

FEV = molecular target: T7, FEV (Homo sapiens, UniProt Q99581 1-238); settings: protein: recombinant; tags: N-terminal GST; dsDNA, one strand shown
T7 sequence: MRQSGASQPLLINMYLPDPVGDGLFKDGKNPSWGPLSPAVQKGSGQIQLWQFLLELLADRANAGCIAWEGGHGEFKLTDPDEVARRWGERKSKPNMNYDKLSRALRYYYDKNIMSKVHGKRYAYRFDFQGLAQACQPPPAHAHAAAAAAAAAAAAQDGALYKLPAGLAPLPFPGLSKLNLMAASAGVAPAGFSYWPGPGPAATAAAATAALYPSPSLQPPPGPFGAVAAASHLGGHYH
Outline: as §1

ETV5 = ETV5 (Homo sapiens, UniProt P41161 1-510); settings: protein: recombinant; tags: N-terminal GST; dsDNA, one strand shown
Outline: as §1

HSF1 = HSF1 (Homo sapiens, UniProt Q00613 1-529); settings: protein: recombinant; tags: N-terminal GST; chain copies: 3; dsDNA, one strand shown
Outline: as §1

SPIC = molecular target: T8, SPIC (Homo sapiens, UniProt Q8N5J4 1-248); settings: protein: recombinant; tags: N-terminal GST; dsDNA, one strand shown
T8 sequence: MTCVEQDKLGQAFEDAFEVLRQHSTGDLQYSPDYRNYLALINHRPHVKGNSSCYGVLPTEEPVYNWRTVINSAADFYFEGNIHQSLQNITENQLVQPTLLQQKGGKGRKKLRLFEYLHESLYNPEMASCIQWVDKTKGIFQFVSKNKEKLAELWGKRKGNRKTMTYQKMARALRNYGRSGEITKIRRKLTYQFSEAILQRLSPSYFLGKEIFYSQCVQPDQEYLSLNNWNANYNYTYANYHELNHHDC
Outline: as §1

ELF4 = ELF4 (Homo sapiens, UniProt Q99607 1-663); settings: protein: recombinant; tags: N-terminal GST; dsDNA, one strand shown
Outline: as §1

ELK4 = molecular target: T9, ELK4 (Homo sapiens, UniProt P28324-2 1-405); settings: protein: recombinant; tags: N-terminal GST; dsDNA, one strand shown
T9 sequence: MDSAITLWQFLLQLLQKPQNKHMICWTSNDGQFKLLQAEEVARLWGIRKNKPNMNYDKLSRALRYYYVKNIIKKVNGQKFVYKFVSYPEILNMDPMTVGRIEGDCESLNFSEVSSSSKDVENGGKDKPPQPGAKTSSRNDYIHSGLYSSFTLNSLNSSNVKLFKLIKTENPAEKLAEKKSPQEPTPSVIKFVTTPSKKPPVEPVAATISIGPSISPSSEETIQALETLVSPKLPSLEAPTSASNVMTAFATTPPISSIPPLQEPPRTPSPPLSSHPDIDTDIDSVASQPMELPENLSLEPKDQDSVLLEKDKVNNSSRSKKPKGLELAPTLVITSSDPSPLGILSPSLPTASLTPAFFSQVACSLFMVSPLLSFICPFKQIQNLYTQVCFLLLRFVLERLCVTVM
Outline: as §1

ETV2 = molecular target: T10, ETV2 (Homo sapiens, UniProt O00321 1-342); settings: protein: recombinant; tags: N-terminal GST; dsDNA, one strand shown
T10 sequence: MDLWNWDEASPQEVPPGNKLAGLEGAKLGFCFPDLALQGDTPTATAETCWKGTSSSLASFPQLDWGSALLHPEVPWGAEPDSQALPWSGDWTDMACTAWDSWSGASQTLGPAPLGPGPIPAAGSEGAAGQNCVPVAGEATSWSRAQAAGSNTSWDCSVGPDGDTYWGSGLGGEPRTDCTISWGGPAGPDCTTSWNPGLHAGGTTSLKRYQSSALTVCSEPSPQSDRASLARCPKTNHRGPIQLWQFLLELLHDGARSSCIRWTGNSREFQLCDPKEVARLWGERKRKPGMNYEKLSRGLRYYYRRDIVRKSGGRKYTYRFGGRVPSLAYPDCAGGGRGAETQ
Outline: as §1

ELF3 = molecular target: T11, ELF3 (Homo sapiens, UniProt P78545 1-371); settings: protein: recombinant; tags: N-terminal GST; dsDNA, one strand shown
T11 sequence: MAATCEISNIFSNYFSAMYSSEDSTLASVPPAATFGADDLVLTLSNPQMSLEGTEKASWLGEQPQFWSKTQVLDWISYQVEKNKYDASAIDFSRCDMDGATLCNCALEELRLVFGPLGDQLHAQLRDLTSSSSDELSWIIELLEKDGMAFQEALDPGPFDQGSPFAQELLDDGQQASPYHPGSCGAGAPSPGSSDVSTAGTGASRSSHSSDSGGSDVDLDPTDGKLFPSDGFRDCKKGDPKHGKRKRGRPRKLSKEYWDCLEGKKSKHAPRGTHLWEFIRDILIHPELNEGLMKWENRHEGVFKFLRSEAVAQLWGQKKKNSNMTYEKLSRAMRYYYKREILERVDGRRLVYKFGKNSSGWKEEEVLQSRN
Outline: as §1

CRX = CRX (Homo sapiens, UniProt O43186 1-299); settings: protein: recombinant; tags: N-terminal GST; dsDNA, one strand shown
Outline: as §1

ETV1 = ETV1 (Homo sapiens, UniProt P50549 1-477); settings: protein: recombinant; tags: N-terminal GST; dsDNA, one strand shown
Outline: as §1

Chain of SPIB (Q01892 whole entry): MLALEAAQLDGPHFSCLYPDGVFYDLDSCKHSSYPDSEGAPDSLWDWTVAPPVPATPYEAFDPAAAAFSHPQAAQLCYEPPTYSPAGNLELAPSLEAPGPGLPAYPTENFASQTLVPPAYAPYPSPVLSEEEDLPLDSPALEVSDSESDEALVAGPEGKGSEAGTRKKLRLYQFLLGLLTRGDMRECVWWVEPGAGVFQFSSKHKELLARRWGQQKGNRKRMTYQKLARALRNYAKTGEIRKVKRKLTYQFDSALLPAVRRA
Chain of CRX (O43186 whole entry): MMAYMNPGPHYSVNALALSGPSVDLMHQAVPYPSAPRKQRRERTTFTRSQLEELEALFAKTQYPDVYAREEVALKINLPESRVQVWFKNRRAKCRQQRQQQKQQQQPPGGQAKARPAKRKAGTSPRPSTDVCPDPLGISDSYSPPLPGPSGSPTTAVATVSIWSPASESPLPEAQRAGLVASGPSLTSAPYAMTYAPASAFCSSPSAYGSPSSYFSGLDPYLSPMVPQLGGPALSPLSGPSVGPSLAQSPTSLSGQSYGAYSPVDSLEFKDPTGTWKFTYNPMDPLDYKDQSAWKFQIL
Chain of ELF4 (Q99607 whole entry): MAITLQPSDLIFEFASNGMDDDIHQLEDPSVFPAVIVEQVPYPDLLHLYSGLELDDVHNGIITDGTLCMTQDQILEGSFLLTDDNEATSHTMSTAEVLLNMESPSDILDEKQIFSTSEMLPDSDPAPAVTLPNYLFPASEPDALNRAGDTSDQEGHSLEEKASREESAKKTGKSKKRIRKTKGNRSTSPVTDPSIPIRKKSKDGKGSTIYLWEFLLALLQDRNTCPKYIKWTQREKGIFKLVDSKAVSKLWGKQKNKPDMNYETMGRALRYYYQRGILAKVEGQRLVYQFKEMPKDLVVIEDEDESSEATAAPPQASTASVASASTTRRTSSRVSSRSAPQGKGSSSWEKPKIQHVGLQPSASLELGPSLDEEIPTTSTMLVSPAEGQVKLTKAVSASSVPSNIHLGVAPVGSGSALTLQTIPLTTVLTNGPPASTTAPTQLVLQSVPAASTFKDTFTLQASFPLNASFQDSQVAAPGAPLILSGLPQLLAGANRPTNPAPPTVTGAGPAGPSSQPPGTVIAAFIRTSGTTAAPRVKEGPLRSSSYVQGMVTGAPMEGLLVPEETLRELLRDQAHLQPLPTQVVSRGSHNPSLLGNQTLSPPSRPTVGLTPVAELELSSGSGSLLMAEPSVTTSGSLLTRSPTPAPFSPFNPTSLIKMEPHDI
Chain of ETV1 (P50549 whole entry): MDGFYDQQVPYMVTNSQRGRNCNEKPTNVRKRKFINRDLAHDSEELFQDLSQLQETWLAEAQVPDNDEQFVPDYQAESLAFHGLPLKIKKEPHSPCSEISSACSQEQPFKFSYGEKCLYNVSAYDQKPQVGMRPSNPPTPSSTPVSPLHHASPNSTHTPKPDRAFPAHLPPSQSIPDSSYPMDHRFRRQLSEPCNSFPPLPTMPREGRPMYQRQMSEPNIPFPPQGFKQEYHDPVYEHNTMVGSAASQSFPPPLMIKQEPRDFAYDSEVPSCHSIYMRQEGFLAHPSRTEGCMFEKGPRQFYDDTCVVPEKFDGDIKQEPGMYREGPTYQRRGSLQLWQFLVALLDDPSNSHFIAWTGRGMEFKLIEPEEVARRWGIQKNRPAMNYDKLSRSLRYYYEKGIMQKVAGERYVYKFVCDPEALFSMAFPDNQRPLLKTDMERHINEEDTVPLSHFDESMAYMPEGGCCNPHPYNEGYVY
Chain of ETV5 (P41161 whole entry): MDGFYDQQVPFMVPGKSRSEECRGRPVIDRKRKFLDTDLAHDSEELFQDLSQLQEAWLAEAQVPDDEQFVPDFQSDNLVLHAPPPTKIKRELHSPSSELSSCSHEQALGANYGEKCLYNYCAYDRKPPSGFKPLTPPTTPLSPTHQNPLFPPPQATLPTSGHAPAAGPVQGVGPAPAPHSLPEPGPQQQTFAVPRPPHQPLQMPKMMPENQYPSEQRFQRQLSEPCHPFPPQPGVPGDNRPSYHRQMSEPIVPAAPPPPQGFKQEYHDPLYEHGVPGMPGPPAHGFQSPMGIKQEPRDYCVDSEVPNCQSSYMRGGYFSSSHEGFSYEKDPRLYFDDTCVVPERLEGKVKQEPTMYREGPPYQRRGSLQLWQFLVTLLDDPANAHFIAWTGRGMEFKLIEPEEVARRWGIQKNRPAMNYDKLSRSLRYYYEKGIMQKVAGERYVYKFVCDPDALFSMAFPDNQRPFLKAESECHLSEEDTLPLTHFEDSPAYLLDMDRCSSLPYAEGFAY
Chain of ELF1 (P32519 whole entry): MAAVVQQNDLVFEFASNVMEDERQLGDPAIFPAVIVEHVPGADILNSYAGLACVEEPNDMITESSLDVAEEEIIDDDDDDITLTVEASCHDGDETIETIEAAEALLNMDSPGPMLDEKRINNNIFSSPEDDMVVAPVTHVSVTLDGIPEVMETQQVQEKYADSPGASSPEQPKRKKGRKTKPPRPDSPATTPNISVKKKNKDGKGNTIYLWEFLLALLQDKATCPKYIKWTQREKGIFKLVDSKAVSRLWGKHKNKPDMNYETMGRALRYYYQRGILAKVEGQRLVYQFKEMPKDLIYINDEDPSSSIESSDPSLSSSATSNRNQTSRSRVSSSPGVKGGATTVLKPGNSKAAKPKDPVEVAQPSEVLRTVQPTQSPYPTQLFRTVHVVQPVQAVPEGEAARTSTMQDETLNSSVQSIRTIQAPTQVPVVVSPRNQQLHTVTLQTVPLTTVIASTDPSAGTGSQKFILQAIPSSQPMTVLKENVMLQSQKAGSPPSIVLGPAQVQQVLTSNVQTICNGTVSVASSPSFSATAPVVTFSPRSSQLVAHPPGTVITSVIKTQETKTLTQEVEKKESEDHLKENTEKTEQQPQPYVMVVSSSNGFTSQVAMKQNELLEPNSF
Chain of HSF1 (Q00613 whole entry): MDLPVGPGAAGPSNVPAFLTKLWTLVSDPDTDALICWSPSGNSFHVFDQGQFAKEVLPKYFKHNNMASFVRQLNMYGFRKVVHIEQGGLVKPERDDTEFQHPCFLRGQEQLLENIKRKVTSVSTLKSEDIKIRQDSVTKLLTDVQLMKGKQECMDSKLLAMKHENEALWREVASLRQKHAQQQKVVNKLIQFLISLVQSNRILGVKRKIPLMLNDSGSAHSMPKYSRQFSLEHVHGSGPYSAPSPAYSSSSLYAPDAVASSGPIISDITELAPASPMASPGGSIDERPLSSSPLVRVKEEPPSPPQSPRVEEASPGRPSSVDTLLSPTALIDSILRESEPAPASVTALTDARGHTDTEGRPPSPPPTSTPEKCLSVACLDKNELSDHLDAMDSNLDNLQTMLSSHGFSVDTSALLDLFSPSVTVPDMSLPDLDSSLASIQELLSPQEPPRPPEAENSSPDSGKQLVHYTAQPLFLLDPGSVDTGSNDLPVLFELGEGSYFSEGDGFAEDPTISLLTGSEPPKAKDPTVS

**Q.** For AACCCG, which binding signal (FLI1) is on record?
**A.** 1.36 fold enrichment (6-mer frequency, TF over GST control)

**Q.** And the binding signal (ELK1)?
**A.** 1.44 fold enrichment (6-mer frequency, TF over GST control)

**Q.** What about the binding signal (GABPA) of the same sequence?
**A.** 1.31 fold enrichment (6-mer frequency, TF over GST control)

**Q.** And the binding signal (ERG)?
**A.** 1.46 fold enrichment (6-mer frequency, TF over GST control)

**Q.** What about the binding signal (ELF1) of the same sequence?
**A.** 1.5 fold enrichment (6-mer frequency, TF over GST control)

**Q.** What about the binding signal (EHF) of the same sequence?
**A.** 1.54 fold enrichment (6-mer frequency, TF over GST control)

**Q.** And the binding signal (SPI1)?
**A.** 1.36 fold enrichment (6-mer frequency, TF over GST control)

**Q.** What about the binding signal (SPIB) of the same sequence?
**A.** 1.46 fold enrichment (6-mer frequency, TF over GST control)

**Q.** What about the binding signal (ELK3) of the same sequence?
**A.** 1.49 fold enrichment (6-mer frequency, TF over GST control)

**Q.** And the binding signal (FEV)?
**A.** 1.44 fold enrichment (6-mer frequency, TF over GST control)

**Q.** What about the binding signal (ETV5) of the same sequence?
**A.** 1.51 fold enrichment (6-mer frequency, TF over GST control)

**Q.** What about the binding signal (HSF1) of the same sequence?
**A.** 1.07 fold enrichment (6-mer frequency, TF over GST control)

**Q.** And the binding signal (SPIC)?
**A.** 1.47 fold enrichment (6-mer frequency, TF over GST control)

**Q.** What about the binding signal (ELF4) of the same sequence?
**A.** 1.51 fold enrichment (6-mer frequency, TF over GST control)

**Q.** What about the binding signal (ELK4) of the same sequence?
**A.** 1.26 fold enrichment (6-mer frequency, TF over GST control)

**Q.** And the binding signal (ETV2)?
**A.** 1.47 fold enrichment (6-mer frequency, TF over GST control)

**Q.** And the binding signal (ELF3)?
**A.** 1.6 fold enrichment (6-mer frequency, TF over GST control)

**Q.** What about the binding signal (CRX) of the same sequence?
**A.** 1.2 fold enrichment (6-mer frequency, TF over GST control)

**Q.** And the binding signal (ETV1)?
**A.** 1.58 fold enrichment (6-mer frequency, TF over GST control)
